# Reference: PubChem BioAssay (NCATS)
# Records with an inconclusive call do not appear. Values without a mark were called inactive. Calls of active or inactive are those of the source. The call rests on the fitted dose curve; in most records, active means well fitted inhibition curve with a large enough effect in the repeat runs; inconclusive means weak or mixed curves; inactive means flat fitted curve, though single readings scatter. Where a SMILES comes first, the peptide text is derived from it.
# Biological target: Cytochrome P450 2D6 (Homo sapiens) (UniProt P10635)
# Test: Cytochrome P450 family 2 subfamily D member 6 (CYP2D6) small molecule antagonists: luciferase biochemical (cell-free) qHTS assay (AID 1645840); further: nearly all actives have a fitted effect of over 55% in size
# Details: P450-Glo CYP2D6 enzyme, luciferin luminescence, 1 h; series mostly up to 57.4 µM; activity change, negative = inhibition: at the top concentration
# Procedure, shortened: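 P450-Glo luminescent screen: recombinant CYP2D6 enzyme–proluciferin substrate mix preincubated with compound 10 min at room temperature, then NADPH regeneration added for 1 h at room temperature. Detection reagent added for 20 min; luciferin light read as relative luminescence units.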
# On the % scale 0 is the no-effect control and ±100 the full control effect; potency means the concentration at half of the fitted maximal effect.
# Chain of Cytochrome P450 2D6 (Homo sapiens) (P10635 whole entry, looked up): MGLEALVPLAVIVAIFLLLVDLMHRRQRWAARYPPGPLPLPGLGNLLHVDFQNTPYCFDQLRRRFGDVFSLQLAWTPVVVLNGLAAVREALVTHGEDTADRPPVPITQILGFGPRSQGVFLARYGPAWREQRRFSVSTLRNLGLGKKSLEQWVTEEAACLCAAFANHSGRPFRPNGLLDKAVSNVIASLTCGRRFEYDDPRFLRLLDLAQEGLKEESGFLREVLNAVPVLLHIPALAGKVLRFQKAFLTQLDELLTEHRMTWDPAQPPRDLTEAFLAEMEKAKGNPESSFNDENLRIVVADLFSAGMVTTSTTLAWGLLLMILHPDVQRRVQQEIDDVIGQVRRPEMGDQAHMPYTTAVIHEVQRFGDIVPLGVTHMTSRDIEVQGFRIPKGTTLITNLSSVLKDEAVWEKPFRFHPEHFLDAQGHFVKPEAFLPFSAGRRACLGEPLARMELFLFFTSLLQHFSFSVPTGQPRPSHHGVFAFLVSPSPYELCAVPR
SMILES,"activity change, negative = inhibition",Potency
COc1cc(C(=O)NC2CCCNC2)cc(OC)c1OC (centres undefined),-3.56%,
CC(=O)N(c1onc(C)c1C)S(=O)(=O)c1ccc(N)cc1,-15.8%,
C[C@@H]1C[C@H]2[C@@H]3CCC4=CC(=O)C=C[C@]4(C)[C@@]3(F)[C@@H](O)C[C@]2(C)[C@@]1(O)C(=O)COC(=O)c1ccncc1,,1230 nM (active)
CN(C)CCN1CCN(c2cccc(Cl)c2)C1=O,,15500 nM (active)
CCCCCCCCCCCCCCCCCCN(C)C,1.87%,
O=C(CCCl)NCc1ccccc1,5.12%,
Nc1ncnc2c1ncn2Cc1c(F)cccc1Cl,20.8%,
O=C(O)C(=O)Nc1cccc(-c2nn[nH]n2)c1,6.16%,
CC1CC(=O)NN=C1c1ccc(NCC(C)(C)NCC(O)COc2cc(Cl)ccc2C#N)cc1 (centres undefined),,871 nM (active)
O=C(Nc1ccc(Cl)cc1)Nc1ccc(Cl)c(C(F)(F)F)c1,,13800 nM (active)
COC(=O)CCCCC(CCSS/C(CCO)=C(\C)N(C=O)Cc1cnc(C)nc1N)SC(C)=O (centres undefined),6.83%,
CCN1CCN(C(=O)N[C@@H](C(=O)N[C@@H]2C(=O)N3[C@@H]2SC(C)(C)[C@H]3C(=O)O)c2ccccc2)C(=O)C1=O,-9.81%,
N#Cc1cc(NC(=O)C(=O)O)c(Cl)c(NC(=O)C(=O)O)c1,1.75%,
CNC(=O)c1c(I)c(NC(C)=O)c(I)c(C(=O)O)c1I,-2.23%,
O=C(CO)[C@@H](O)[C@H](O)[C@@H](O)CO,3.3%,
CN(CC1(C)CCCO1)S(=O)(=O)c1ccc(Cl)c(S(N)(=O)=O)c1 (centres undefined),-14.7%,
CC(=O)Nc1c(I)c(NC(C)=O)c(I)c(C(=O)O)c1I,1.68%,
O=C1[C@@H]2[C@H]3CC[C@H](C3)[C@@H]2C(=O)N1CCCCN1CCN(c2ncccn2)CC1,,15500 nM (active)
CC(C(O)c1ccccc1)N(C)CCOC(c1ccccc1)c1ccccc1 (centres undefined),,30.9 nM (active)
NC(=O)COCCN1CCN(C(c2ccccc2)c2ccc(Cl)cc2)CC1 (centres undefined),-4.44%,

SMILES,"activity change, negative = inhibition",Potency
C[C@H]1C[C@H]2[C@@H]3CCC4=CC(=O)C=C[C@]4(C)[C@H]3C(=O)C[C@]2(C)[C@@]1(O)C(=O)CO,6.96%,
O=C(O)CCCC[C@@H]1SC[C@@H]2NC(=O)N[C@@H]21,4%,
C#CC(C)(CC)OC(=O)c1ccccc1C(=O)O (centres undefined),1.81%,
COC(=O)/C=C\C(=O)OC,5.8%,
Nc1ccc2c(c1)CN1C(=O)c3ccccc3C1=N2,,1690 nM (active)
CN1C(=O)CC(C)(c2ccccc2)C1=O (centres undefined),9.79%,
O=C(CCCCC(=O)Nc1c(I)cc(I)c(C(=O)O)c1I)Nc1c(I)cc(I)c(C(=O)O)c1I,3.5%,
CC(=O)N[C@@H](CO)C(=O)N[C@@H](CC(=O)O)C(=O)N[C@@H](CCCCN)C(=O)N1CCC[C@H]1C(=O)O (Ac-SDKP-OH),1.7%,
O=[N+]([O-])c1nccn1CO[C@@H](CO)[C@H](O)CO,-7.68%,
CCCCCN(CCCOC)C(=O)C(CCC(=O)O)NC(=O)c1ccc(Cl)c(Cl)c1 (centres undefined),4.35%,
COC(=O)c1cc(Cl)c(NC(C)=O)cc1OC,-17%,
CCCCCOc1ccccc1/C(=C\SC)n1ccnc1,,977 nM (active)
O=C(O)c1ccc(OCCN2CCCCC2)cc1,8.23%,
CN1C(=O)c2ccccc2C1=O,3.8% [at 115 µM],
CC(C)OP(=O)(CP(=O)(OC(C)C)OC(C)C)OC(C)C,10.9%,
Cc1ccc2c(Cl)cc(Cl)c(O)c2n1,14%,
O=C1CC2(CCCC2)CC(=O)N1CCNCC1COc2ccccc2O1 (centres undefined),,490 nM (active)
Cn1c(=O)c2c(ncn2CC(=O)O)n(C)c1=O,2.04%,
Cc1ccc(/C=N/n2c(-c3ccccc3)csc2=S)cc1,-1.52%,
